# Data reported in PMC4336329 (PLoS ONE, 2015).
# The campaign covered roughly 310,000 compounds. About 2,200 (0.71%) showed an effect of 50% or more. The effect is printed as a negative number. This excerpt belongs to a sample that is enriched for strong results.
# Biological target: human ether-à-go-go-related gene (hERG) potassium channel (human, UniProt Q12809)
# Assay: primary screen, population patch clamp on CHO cells stably expressing hERG; higher = less effect of the substance
# human ether-à-go-go-related gene (hERG) potassium channel, sequence (Q12809 whole entry, looked up): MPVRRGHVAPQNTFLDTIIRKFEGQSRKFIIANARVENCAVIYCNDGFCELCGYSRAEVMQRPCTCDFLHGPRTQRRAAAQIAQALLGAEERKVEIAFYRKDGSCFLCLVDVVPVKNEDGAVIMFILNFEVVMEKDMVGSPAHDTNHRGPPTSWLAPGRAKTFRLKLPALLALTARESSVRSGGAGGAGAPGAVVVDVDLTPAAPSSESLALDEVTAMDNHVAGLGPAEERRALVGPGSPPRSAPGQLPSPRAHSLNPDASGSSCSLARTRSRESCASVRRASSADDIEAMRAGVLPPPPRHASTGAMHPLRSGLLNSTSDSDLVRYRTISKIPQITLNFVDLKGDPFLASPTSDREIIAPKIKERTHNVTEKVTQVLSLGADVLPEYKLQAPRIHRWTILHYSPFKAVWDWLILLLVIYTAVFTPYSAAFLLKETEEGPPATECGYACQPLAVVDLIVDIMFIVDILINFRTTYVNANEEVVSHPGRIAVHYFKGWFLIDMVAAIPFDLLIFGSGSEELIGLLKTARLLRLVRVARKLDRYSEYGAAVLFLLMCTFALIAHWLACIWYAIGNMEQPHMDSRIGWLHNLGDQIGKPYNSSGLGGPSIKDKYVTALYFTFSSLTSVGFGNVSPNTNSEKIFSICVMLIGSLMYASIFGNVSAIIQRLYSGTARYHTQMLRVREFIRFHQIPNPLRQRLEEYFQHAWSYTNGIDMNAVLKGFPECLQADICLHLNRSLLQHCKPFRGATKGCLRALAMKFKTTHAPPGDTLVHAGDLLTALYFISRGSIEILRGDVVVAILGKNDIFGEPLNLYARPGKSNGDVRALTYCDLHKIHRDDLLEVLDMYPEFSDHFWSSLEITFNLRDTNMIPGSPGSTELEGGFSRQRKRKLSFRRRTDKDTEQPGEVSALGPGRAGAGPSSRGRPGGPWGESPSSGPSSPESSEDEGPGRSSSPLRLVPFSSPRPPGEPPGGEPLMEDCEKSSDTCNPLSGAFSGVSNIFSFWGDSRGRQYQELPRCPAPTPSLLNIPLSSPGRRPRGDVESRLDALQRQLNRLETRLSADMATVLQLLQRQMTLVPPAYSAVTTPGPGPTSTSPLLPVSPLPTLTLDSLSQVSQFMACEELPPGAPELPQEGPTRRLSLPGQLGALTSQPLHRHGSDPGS
row,Compound,"hERG current change (%, negative = inhibition) at 1uM [%]"
1,COc1cccc(CCc2nnc(CCC(=O)N3CCN(Cc4ccccn4)CC3)o2)c1,10.2
2,CCNC(=S)N1CCN(c2ccc([N+](=O)[O-])cc2)CC1,-50.5
3,O=S(=O)(c1cccc(-c2nnc(SCc3nc4ccccc4s3)o2)c1)N1CCOCC1,-2.26
4,CCOC(=O)C1(CCCc2ccccc2)CCN(Cc2cnn(C)c2)CC1,-46.4
5,COc1ccc(NC(=O)CN2CCN(S(=O)(=O)c3ccc(F)cc3)CC2)cc1Cl,7.03
6,Cc1ccc(CN2CCN(Cc3ccc(-n4cccn4)cc3C)CC2CCO)cc1 (stereo not drawn),-83.8
7,Cc1cccc(N2CCN(C(=O)Cn3nc(Cc4ccncc4)c4ccccc4c3=O)CC2)c1C,3.71
8,COc1ccc(/C=N/NC(=O)C2c3ccccc3Oc3ccccc32)c(OC)c1,11.6
9,COc1ccccc1C(=O)NCC(=O)NC(C)c1ccc(-n2ccnc2)cc1 (stereo not drawn),-2.86
10,O=C(O)c1cccc(NC(=S)NC(=O)c2cncc(Br)c2)c1,8.81
11,COc1cc(C2CC(=O)Nc3cc(C)c(C)cc32)cc(OC)c1OC (stereo not drawn),14.3
12,CCC1CN(C(=O)N2CCC(C(=O)NCCc3ccccc3)CC2)c2ccccc2O1 (stereo not drawn),8.85
13,CCOC(=O)c1[nH]c2ccc(Br)cc2c1NC(=O)CCN1CCC(C)CC1,-36.9
14,CC1CCN(CCc2nc3cc(NC(=O)COc4ccc(Cl)cc4)ccc3n2C)CC1,-60.7
15,O=S(=O)(Nc1ccc(N2CCOCC2)cc1)c1cc(Cl)ccc1Cl,7.82
16,CC(=O)N1CCN(c2nc(-c3ccco3)c3c(c2C#N)CC(C)(C)SC3)CC1,7.62
17,OCCC1CN(Cc2nc(-c3ccc(F)cc3)cs2)CCN1CCc1ccccc1 (stereo not drawn),-69.3
18,COc1ccccc1C(=O)Nc1ccc2nc3n(c(=O)c2c1)CCCC3,-2.02
19,CCOC(=O)C1CCN(S(=O)(=O)c2cc3c(cc2C)NC(=O)CO3)CC1,-13.1
20,COc1ccccc1C(=O)NC(=O)CSc1nncn1C,18.2
21,O=C(NCCN1CCN(c2ccccc2)CC1)c1cccn2c(=O)c3ccccc3nc12,-10.8
22,O=C(c1ccco1)N1CCN(c2ccnc3cc(Cl)ccc23)CC1,-63.6
23,COc1ccnc2c1c(=O)n(Cc1cccc(F)c1)c(=O)n2C,8.91
24,C/C=C(\C)C(=O)NCCN1C2=NC[C@H](Cc3ccc(O)cc3)N2C[C@@H]1Cc1ccc(OC)cc1,10.6

row,Compound,"hERG current change (%, negative = inhibition) at 1uM [%]"
1,COc1ccc(N2CCN(CC(O)COc3cc(C)cc(C)c3)CC2)cc1.Cl (stereo not drawn),-17.5
2,Cc1ccc(OCCOCCN2CCN(C)CC2)c(C(C)(C)C)c1.O=C(O)C(=O)O,13.2
3,COc1ccc(C(=O)NC2CCCCC2)cc1OC1CCN(C(C)C)CC1,-30.9
4,O=C(Nc1cccc(Cl)c1N1CCCC1)c1ccc([N+](=O)[O-])o1,9.79
5,CCCn1c(C)cc(/C=C(\C#N)C(=O)OCC(=O)N(C)c2c(N)n(Cc3ccccc3)c(=O)[nH]c2=O)c1C,11
6,CCN1CCN(C(=S)c2ccc(SC)cc2)CC1,-18
7,COc1ccc(-c2csc(/C=C/c3ccc4c(c3)OCO4)n2)cc1OC,2.68
8,CCCCCCCCCCCCCCCC(=O)OC/C=C(C)/C=C/C=C(C)/C=C/C1=C(C)CCCC1(C)C,10.2
9,COc1ccc(Nc2nc(N)nc(CN(C)C3CCCCC3)n2)cc1,-17.9
10,COCCNC(=O)NC(=O)COC(=O)C1(c2ccc(Cl)cc2)CC1,6.06
11,O=C(CN1CCN(Cc2ccccc2)CC1)Nc1ccc(Cl)cn1,-70
12,O=C(CCS(=O)(=O)c1ccc(Br)cc1)Nc1ccccn1,15.2
13,O=C(/C=C/c1cccc([N+](=O)[O-])c1)N1CCN(Cc2ccccc2)CC1,-20.3
14,CCOC(=O)Cc1csc(NC(=O)/C=C\c2ccccc2Cl)n1,7.16
15,O=C(c1cc2ccccc2oc1=O)N1CCN(CCc2ccccc2)CC1,-60.4
16,CCOc1ccc(CN2CCN(Cc3cc4c(cc3Cl)OCO4)CC2CCO)cc1 (stereo not drawn),-62.9
17,Cc1cccc(-n2c(O)c(/C=N/NC(=O)c3ccccc3Cl)c3ccccc3c2=O)n1,9.11
18,COc1ccc(Cn2c(=N)c(C(=O)NC3CCCCC3)cc3c(=O)n4ccccc4nc32)cc1,-5.89
19,CC1CCc2c(sc(NC(=O)COC(=O)c3ccccc3NCc3ccco3)c2C#N)C1 (stereo not drawn),12.9
20,Cc1cccn2c(=O)nc(SCC(=O)NCc3ccc4c(c3)OCO4)nc12,-1.11
21,Cc1c(C)c2cc(Cl)c(O)c(CN(C)C)c2oc1=O,15.4
22,O=C(Cc1ccc(Cl)c(Cl)c1)Nc1ccc2[nH]c(=O)[nH]c2c1,4.75
23,O=C(NCCCn1ccnc1)/C(=C\c1ccccc1F)NC(=O)c1ccccc1,-42.5
24,O=C(Oc1ccc2ccc(=O)oc2c1)c1ccco1,-53.7
